Measurements published in PubChem BioAssay (NCATS).
“And” between values parts separate entries of the source, which are not always exact repeats. Equal values may be shown once. Results filed as inconclusive are left out. The source made the active and inactive calls. Calls come from the whole dose curve; as a rule, active = well fitted curve in the direction sought with a large enough effect; inconclusive = small, poorly fitted or top-dose-only effect, or another doubt; inactive = no such curve, though single readings can be large; an effect the other way counts as inactive or inconclusive.

Test: Primary qHTS for inhibitors of nuclear receptor binding SET domain protein 2 (NSD2) in an isogenic RCH-ACV NSD2 p.E1099K mutant (9B) (AID 1645876)
Conditions: RCH-ACV NSD2 E1099K (9B) viability, CellTiter-Glo, 72 h; series mostly up to 44.9 µM; activity change, negative = viability loss: at the top concentration
% is set by controls: 0 for no effect and ±100 for the full control effect; potency is the fitted concentration of half-maximal effect.
Note: nearly all actives have a fitted effect of over 70% in size.

| Compound | activity change, negative = viability loss | Potency | outcome |
| --- | --- | --- | --- |
| COCCc1ccc(OCC(O)CNC(C)C)cc1 (configuration not stated) | 1.78% (inactive) |  |  |
| CN(C)C(=O)Oc1ccc[n+](C)c1 | 1.3% (inactive) |  |  |
| O=C1CC2(CCCC2)CC(=O)N1CCCCN1CCN(c2ncccn2)CC1 | 3.64% (inactive) |  |  |
| COc1cc2c(cc1OC)-c1cc(=Nc3c(C)cc(C)cc3C)n(C)c(=O)n1CC2 |  | 15 µM (active) |  |
| CCCN1C[C@H](CSC)C[C@@H]2c3cccc4[nH]cc(c34)C[C@H]21 | -14.7% (inactive) |  |  |
| CCCCOCCOCCOCc1cc2c(cc1CCC)OCO2 |  | inactive |  |
| O=C1NCN(c2ccccc2)C12CCN(CCCC(c1ccc(F)cc1)c1ccc(F)cc1)CC2 |  | 4.22 µM (active) |  |
| CCn1ccnc1CC1COc2ccccc2O1 (configuration not stated) | -4.61% (inactive) |  |  |
| O=c1[nH]c(=O)n([C@H]2C[C@H](O)[C@@H](CO)O2)cc1Br |  | 0.841 µM (active) |  |
| CNC1(C)C2CCC(C2)C1(C)C (configuration not stated) | 2.49% (inactive) |  |  |
| COc1ccc(CN(CCN(C)C)c2ccccn2)cc1 | -12.8% (inactive) |  |  |
| CC(=O)[C@]1(O)Cc2c(O)c3c(c(O)c2[C@@H](O[C@H]2C[C@H](N)[C@H](O)[C@H](C)O2)C1)C(=O)c1ccccc1C3=O |  | 0.8 nM (active) and 41.7 nM (active) |  |
| CSc1ccc(C(=O)c2[nH]c(=O)[nH]c2C)cc1 | -3.11% (inactive) |  |  |
| CCCN(CCC)CCc1cccc2c1CC(=O)N2 |  |  | inactive |
| C[C@H](CS)C(=O)N1CCC[C@H]1C(=O)O |  |  | inactive |
| C[n+]1cc2c3c(ccc2c2ccc4cc5c(cc4c21)OCO5)OCO3 |  | 0.58 µM (active) |  |
| CC1=C(C)C(=O)C(CCCCC#CCCCC#CCO)=C(C)C1=O |  | 18.8 µM (active) |  |
| OCCN1CCN(CC/C=C2/c3ccccc3Sc3ccc(C(F)(F)F)cc32)CC1 |  | 15 µM (active) |  |
| CN(C)CC[C@@H](c1ccc(Br)cc1)c1ccccn1 | -14% (inactive) |  |  |
| O=C(O)CN(CCOCCOCCN(CC(=O)O)CC(=O)O)CC(=O)O | 5.34% [at 0.588 µM] (inactive) |  |  |
| COCCOC(=O)C1=C(C)NC(C)=C(C(=O)OC(C)C)C1c1cccc([N+](=O)[O-])c1 (configuration not stated) |  |  | inactive |

Test: Primary qHTS for inhibitors of nuclear receptor binding SET domain protein 2 (NSD2) in an RCH-ACV wild type WT cells (2C) (AID 1645877)
Conditions: RCH-ACV (leukaemia line) NSD2 WT (2C) viability, CellTiter-Glo, 72 h; series mostly up to 44.9 µM; activity change, negative = cell killing: at the top concentration

| Compound | outcome | activity change, negative = cell killing | Potency |
| --- | --- | --- | --- |
| COCCc1ccc(OCC(O)CNC(C)C)cc1 (configuration not stated) | inactive |  |  |
| CN(C)C(=O)Oc1ccc[n+](C)c1 | inactive |  |  |
| O=C1CC2(CCCC2)CC(=O)N1CCCCN1CCN(c2ncccn2)CC1 |  | -2.11% (inactive) |  |
| COc1cc2c(cc1OC)-c1cc(=Nc3c(C)cc(C)cc3C)n(C)c(=O)n1CC2 |  |  | 15 µM (active) |
| CCCCOCCOCCOCc1cc2c(cc1CCC)OCO2 |  | -18.9% (inactive) |  |
| O=C1NCN(c2ccccc2)C12CCN(CCCC(c1ccc(F)cc1)c1ccc(F)cc1)CC2 |  |  | 2.66 µM (active) |
| NC(=Nc1ccccc1)Nc1ccccc1 |  | -22.8% (inactive) |  |
| COC(=O)C1=C(C)NC(C)=C(C(=O)OCCN(C)Cc2ccccc2)C1c1cccc([N+](=O)[O-])c1 (configuration not stated) |  |  | 23.7 µM (active) |
| CCn1ccnc1CC1COc2ccccc2O1 (configuration not stated) |  | -18.7% (inactive) |  |
| O=c1[nH]c(=O)n([C@H]2C[C@H](O)[C@@H](CO)O2)cc1Br |  |  | 0.75 µM (active) |
| COc1cc(C(=O)OCCCN2CCCN(CCCOC(=O)c3cc(OC)c(OC)c(OC)c3)CC2)cc(OC)c1OC |  |  | 23.7 µM (active) |
| CN(C(=O)CCCOc1ccc2[nH]c(=O)ccc2c1)C1CCCCC1 |  | -17% (inactive) |  |
| Cc1nc2c([nH]1)c(=O)n(C)c(=O)n2Cc1ccco1 |  | -23.6% (inactive) |  |
| CNC1(C)C2CCC(C2)C1(C)C (configuration not stated) |  | 0.0961% (inactive) |  |
| COc1ccc(CN(CCN(C)C)c2ccccn2)cc1 |  | -9.39% (inactive) |  |
| CC(=O)[C@]1(O)Cc2c(O)c3c(c(O)c2[C@@H](O[C@H]2C[C@H](N)[C@H](O)[C@H](C)O2)C1)C(=O)c1ccccc1C3=O |  |  | 0.9 nM (active) and 37.2 nM (active) |
| CSc1ccc(C(=O)c2[nH]c(=O)[nH]c2C)cc1 |  | 5.81% (inactive) |  |
| CCCN(CCC)CCc1cccc2c1CC(=O)N2 |  | 3.64% (inactive) |  |
| C[C@H](CS)C(=O)N1CCC[C@H]1C(=O)O |  | 5.14% (inactive) |  |
| C[n+]1cc2c3c(ccc2c2ccc4cc5c(cc4c21)OCO5)OCO3 |  |  | 0.411 µM (active) |
| CCOC(=O)c1cnc2c(cnn2CC)c1NN=C(C)C |  | -15.3% (inactive) |  |
| CC1=C(C)C(=O)C(CCCCC#CCCCC#CCO)=C(C)C1=O |  |  | 10.6 µM (active) |
| OCCN1CCN(CC/C=C2/c3ccccc3Sc3ccc(C(F)(F)F)cc32)CC1 |  |  | 10.6 µM (active) |
| COc1ccc(CCN(C)CCCC(C#N)(c2cc(OC)c(OC)c(OC)c2)C(C)C)cc1OC (configuration not stated) |  |  | 15 µM (active) |
| O=C(O)CN(CCOCCOCCN(CC(=O)O)CC(=O)O)CC(=O)O |  | -1.31% [at 0.588 µM] (inactive) |  |
| COCCOC(=O)C1=C(C)NC(C)=C(C(=O)OC(C)C)C1c1cccc([N+](=O)[O-])c1 (configuration not stated) | inactive |  |  |
